# Source: PubChem BioAssay
# The source made the active and inactive calls.
# Experiments:
# [1] = A549 cell viability effects, profiling panel, calcein-AM fluorescence, 48 h, basal (AID 1162); settings: higher = more signal
# [2] = adipocyte viability effects, profiling panel, cell-based, 3T3-L1 adipocytes, calcein-AM fluorescence, 48 h, basal (AID 1163); settings: 3T3-L1 adipocytes viability, higher = more signal
# [3] = HepG2 cell viability effects, profiling panel, calcein-AM fluorescence, 48 h, basal (AID 1164); settings: higher = more signal
# [4] = MM1S cell viability effects, profiling panel, calcein-AM fluorescence, 48 h, basal (AID 1165); settings: higher = more signal;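 further: viability of MM1S multiple myeloma cells under basal unstimulated conditions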
# [5] = basal RPMI8226 viability, no added stimulus, profiling panel, cell-based, calcein-AM fluorescence, 48 h, PK04 Diversity Set (AID 1166); settings: RPMI8226 myeloma viability, higher = more signal;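 further: cells grown under basal conditions without added stimulus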
# [6] = basal HepG2 mitochondrial membrane potential changes, profiling panel, cell-based, JC-1 fluorescence, 24 h, 100 nL compound (AID 1167); settings: higher = more signal
# [7] = basal 3T3-L1 adipocyte mitochondrial potential changes, profiling panel, cell-based, JC-1 fluorescence, 3T3-L1 adipocytes, 24 h, 100 nL compound (AID 1168); settings: JC-1 mitochondrial fluorescence, higher = more signal, called active from +8 up or from −8 down
# [8] = basal RPMI8226 mitochondrial membrane potential changes, profiling panel, cell-based, JC-1 fluorescence, 24 h, 100 nL compound (AID 1169); settings: RPMI8226 myeloma, JC-1 mitochondrial potential fluorescence, higher = more signal
# [9] = basal MM1S mitochondrial membrane potential changes, profiling panel, cell-based, JC-1 fluorescence, 24 h, 100 nL compound (AID 1170); settings: higher = more signal
# [10] = A549 lung cancer cell viability effects, profiling panel, resazurin fluorescence, 24 h, PK04 Diversity Set (AID 1171); settings: higher = more signal, called active from +8 up or from −8 down
# Further: test concentration not given here.
Structure (SMILES),z-score [1],z-score [2],z-score [3],z-score [4],z-score [5],z-score [6],z-score [7],z-score [8],z-score [9],z-score [10]
CC(=O)OC[C@H]1O[C@H](CCON=C(C)C)C=C[C@@H]1OC(C)=O,0.191,0.0363,-0.0004,-0.719,-1.12,-0.331,-0.681 (inactive),0.636,-0.57,-0.426 (inactive)
COC(=O)CC=C[C@@H](C)[C@@H](C=NOC(C)CN1CCCc2nc(C)c(C)cc21)NS(=O)(=O)c1ccc(C)cc1 (stereo not given in full),0.969,-0.176,0.0666,-1.08,-0.427,-0.486,-0.774 (inactive),0.462,-0.534,-0.726 (inactive)
CO[C@H]1COC(=O)[C@H](CCSC)NC(=O)CC=C[C@@H](C)[C@H](OC)COC(=O)[C@@H](OCc2ccccc2)C=C[C@@H]1C,-0.843,-0.161,-1.1,-0.0051,0.241,0.247,-1.75 (inactive),0.759,-0.491,0.886 (inactive)
COC(=O)CC=C1c2ccccc2[C@H](OC)[C@H]1C,0.16,-0.116,-0.379,-0.458,-1.22,-0.8,-0.272 (inactive),0.539,-0.707,-0.397 (inactive)
COc1ccc(O[C@H]2C=C[C@@H](c3ccccc3)O[C@@H]2COC(=O)NCc2cccc3ccccc23)cc1,0.152,0.0831,-0.833,-1.23,-0.0376,0.194,-0.351 (inactive),0.396,-0.225,0.618 (inactive)
C[C@H]1CC[C@H]2C(=O)O[C@H](CO)CN2[C@@H]1c1ccc(Br)cc1,0.889,-0.214,0.547,0.349,-0.73,0.0194,-0.526 (inactive),0.301,-0.434,0.581 (inactive)
CO[C@H]1COC(=O)CCC[C@H](C)[C@@H](OC)COC(=O)CC=C[C@@H]1C,0.0792,0.751,0.205,0.105,0.471,-0.503,-0.713 (inactive),-0.483,-0.866,0.0382 (inactive)
CO[C@H]1COC(=O)CC=C[C@H](C)[C@H](OC)COC(=O)[C@@H](C)NC(=O)CC=C[C@@H]1C,-0.42,0.269,-0.642,0.0674,0.222,-0.66,-0.557 (inactive),-0.283,-0.248,0.691 (inactive)
COc1ccc(OC[C@@H]2CC3[C@@H](c4ccc(Br)cc4)[C@H](C)CC[C@H]3C(=O)O2)cc1 (stereo not given in full),0.228,0.0081,0.139,0.332,-0.204,-0.96,0.533 (inactive),0.196,0.0404,0.582 (inactive)
COC(OC)[C@@H](C)[C@H](OC)[C@@H](C)[C@H](OC)c1ccccc1,2.22,0.159,0.568,-0.569,0.692,0.348,-0.14 (inactive),0.404,1,-0.996 (inactive)
CCN(CC)CC(O)CN1CCCCc2nc(C)c(C)cc21 (stereo not given),-0.0127,-0.054,0.776,0.288,0.378,0.68,0.109 (inactive),0.316,-0.989,0.985 (inactive)
CC(=O)OC[C@H]1O[C@H](CC=NOC[C@@H](O)COCc2ccco2)C=C[C@@H]1OC(C)=O,1.04,-0.0657,0.341,-0.175,-0.498,0.186,0.998 (inactive),-0.198,-1.01,0.0719 (inactive)
COC(=O)[C@@H]1CC[C@H](C)[C@@H](c2ccc(Br)cc2)N1C[C@@H](O)CN=[N+]=[N-],-0.618,0.379,-0.494,-0.682,-1.4,0.462,0.866 (inactive),0.65,-0.553,0.0136 (inactive)
C#CCCCON=C1C[C@@H](O)[C@@H](O)[C@@H]2[C@@H]3C(=O)N(C[C@@H]4CCCO4)C(=O)[C@@H]3CC[C@H]12,-0.549,-0.614,-1.28,0.266,0.0556,-0.241,-0.792 (inactive),0.489,-0.149,0.019 (inactive)
CCOC(=O)[C@H](CC(C)C)NC(=O)CCC1CC(OC(=O)NCc2ccc3c(c2)OCO3)CC2(CCCC(COC(=O)NCCc3ccccc3OC)O2)O1 (stereo not given in full),-0.47,-0.837,0.0138,-1.32,-0.312,-0.828,-0.104 (inactive),-0.282,-0.501,1.06 (inactive)
CC(C)=CCCC(C)=CCON=C1C[C@@H](O)[C@@H](O)[C@@H]2[C@@H]3C(=O)N(Cc4ccc5c(c4)OCO5)C(=O)[C@@H]3CC[C@@H]12,-0.0221,0.603,-0.53,-0.788,-0.327,-0.0991,0.581 (inactive),0.0988,-0.909,0.25 (inactive)
CCOC(=O)[C@H](CC(C)C)NC(=O)CCC1CC(OC(=O)NCc2ccc3c(c2)OCO3)CC2(CCCC(COC(=O)NCCC(C)C)O2)O1 (stereo not given in full),0.0634,-0.0921,-0.231,0.473,0.403,0.449,0.135 (inactive),-0.938,-0.155,0.704 (inactive)
CC(C)=NOC(C)CN1CCCc2nc(C)c(C)cc21 (stereo not given),0.755,-0.588,0.272,-0.237,0.0977,0.0197,-0.24 (inactive),-0.416,0.226,-0.373 (inactive)
CC(=O)OC[C@H]1O[C@@H](ON=C(C)CCN2CCCCc3nc(C)c(C)cc32)[C@H](OC(C)=O)[C@@H](OC(C)=O)[C@@H]1OC(C)=O,-1.33,1.58,-0.716,0.224,-2.19,0.203,0.327 (inactive),-0.832,-0.411,-0.101 (inactive)
COC(=O)[C@H](C)NC(=O)CCC1CC(OC(=O)NCc2cccc3ccccc23)CC2(CCCC(COC(=O)NCCCN3CCCC3=O)O2)O1 (stereo not given in full),0.278,-0.172,0.488,0.145,-0.0813,0.24,0.338 (inactive),-0.344,-0.394,0.44 (inactive)
CCOC(=O)CCN1C(=O)[C@H]2[C@H]3[C@H](O)[C@H](O)CC(=NO[C@@H]4O[C@H](CO)[C@@H](O)[C@H](O)[C@H]4O)[C@@H]3CC[C@H]2C1=O,0.816,-0.0641,1.19,-0.269,0.238,-0.0782,-0.0421 (inactive),0.577,-1.45,-0.765 (inactive)
COC(=O)[C@H](C)NC(=O)CCC1CC(OC(=O)NCc2cccc3ccccc23)CC2(CCCC(COC(=O)NCCc3ccccc3OC)O2)O1 (stereo not given in full),-0.932,-1.02,-1.44,-3.38,-1.79,-0.525,-0.309 (inactive),0.179,-1.33,0.642 (inactive)
CC(C)CON=C1C[C@@H](O)[C@@H](O)[C@@H]2[C@@H]3C(=O)N(Cc4ccccc4)C(=O)[C@@H]3CC[C@H]12,-0.216,0.785,-0.155,0.825,-0.48,0.974,-1.26 (inactive),-0.0623,-0.628,0.312 (inactive)
O=C1C=C[C@@H](O)[C@@H]2[C@@H]3C(=O)N(Cc4ccccc4)C(=O)[C@@H]3CC[C@@H]12,0.698,0.594,1.33,-0.134,-0.73,1.42,-0.125 (inactive),-0.057,-0.05,-0.754 (inactive)
